Screening data as filed in PubChem.
BoNT-F LC inh – BoNT/F light chain protease inhibitors, primary screen, biochemical, flow cytometry, MLPCN library; Multiplex microsphere protease cleavage assay; inhibition, % at 10 µM; actives 0.22% (n = 360,000); AID 588497, 2011; in the data active = inhibition above about 35%, passing the limit was not always enough; inconclusive = no clear call, values can overlap the other calls; note: plate controls were buffer without enzyme for full effect and enzyme alone for no effect
PfHsp40 yeast – rescue of yeast from PfHsp40 toxicity, primary screen, S. cerevisiae, ATP luminescence | S. cerevisiae expressing PfHsp40, growth rescue | growth rescue, % at 12.5 µM | actives 0.68% (n = 340,000) | AID 504582, 2011; in the data active = growth rescue above about 28%, passing the limit was not always enough; inconclusive = no clear call, values can overlap the other calls;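 note: yeast W303a lacking pdr1 and pdr3 grown in galactose medium; growth measured after three days at 30 °C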
Anthrax LF inh2 – Bacillus anthracis LF protease inhibitors, primary screen, biochemical, multiplex microsphere, MLPCN library; multiplex microsphere protease cleavage assay; inhibition, % at 10 µM; Lethal factor (Bacillus anthracis), P15917; AID 588501, 2011; actives 0.12% (n = 360,000); note: plate controls were buffer without enzyme for full effect and enzyme alone for no effect
BoNT-A LC inh2 – BoNT/A light chain protease inhibitors, primary screen, biochemical, flow cytometry, MLPCN library; multiplex microsphere protease substrate cleavage; actives 0.17% (n = 360,000); AID 588499, 2011; Botulinum neurotoxin type A light chain protease (Clostridium botulinum A str. ATCC 3502); inhibition, % at 10 µM; note: plate controls were buffer without enzyme for full effect and enzyme alone for no effect
Autofluor counter – flagged as autofluorescent in microsphere protease counterscreen | actives 3.1% (n = 360,000) | fluorescence intensity (test concentration not listed) | compound autofluorescence counterscreen, microsphere flow cytometry; stronger effect = higher value | AID 624483; in the data active = fluorescence intensity above about 16000; inconclusive = no clear call, values can overlap the other calls
MazF activator – activators of E. coli MazEF toxin-antitoxin RNase, primary screen, biochemical, fluorescence, uHTS; Endoribonuclease toxin MazF (Escherichia coli (strain K12)), P0AE70; FAM/BHQ RNA-DNA oligo cleavage fluorescence, 5 h; activation, % at 20 µM; actives 0.32% (n = 350,000); AID 504720, 2011; in the data active = activation above about 50%
Target sequence (P0AE70 whole entry, looked up): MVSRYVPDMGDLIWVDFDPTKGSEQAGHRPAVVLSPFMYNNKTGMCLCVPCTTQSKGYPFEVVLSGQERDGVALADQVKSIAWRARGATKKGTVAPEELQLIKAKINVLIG
* hit, by the source's call; ? = inconclusive; · = not tested or not shown; + = active, no number. In the library only some 4.3% were active in any assay of this set; here they are far more common. Cut-off read from the data, not from the text of the source, unless noted: active = inhibition above about 30%; inconclusive = no clear call, values can overlap the other calls; inactive = below that.

SMILES	BoNT-F LC inh	PfHsp40 yeast	Anthrax LF inh2	BoNT-A LC inh2	Autofluor counter	MazF activator
CCn1c(SCC(=O)N2CCCC2)nnc1-c1ccc(S(=O)(=O)N2CCCCCC2)cc1	2	1	2	?	19519*	12
COc1ccc(NC(=O)c2ccccc2NC(=O)NC2CCCCC2)cc1	-2	-1	-4	1	23203*	-15
N#Cc1cccc(N=Cc2c(O)ccc3ccccc23)c1	12	-1	-1	1	2406	-3
O=C(Nc1nccc(-c2cccs2)n1)c1ccccc1Cl	2	-1	2	2	19543*	6
COC(=O)c1ccc(NC(=O)CSCc2ccccc2C)cc1	3	7	-3	2	22086*	-5
CCCCNC(=S)N/N=C/c1ccc(C)s1	-12	3	-3	?	24604*	2
Nc1c(C(=O)NCc2ccco2)c2nc3ccccc3nc2n1CCN1CCOCC1	6	0	1	6	21216*	1
COc1cc2c(cc1OC)CN(C(=O)Nc1ccccc1)CC2	-10	0	-1	1	3910	0
CC(=O)N1CCc2c(sc(NC(=O)c3ccc([N+](=O)[O-])o3)c2C(N)=O)C1	-6	·	-1	0	3048	0
COC(=O)COc1ccc(S(=O)(=O)N2CCCCCC2)cc1C	-16	0	-11	-4	3591	1
O=C(Nc1ccc2c(c1)OCCO2)C1CCN(c2nnnn2-c2ccccc2)CC1	3	-1	1	1	16234*	-3
Cc1ccc(NC(=O)C/C(N)=N/OC(=O)Nc2cccc(Cl)c2)cc1	3	0	1	2	7545	2
CC1=C(C#N)C(NC(=O)c2ccc(C)cc2)(C(F)(F)F)C(=O)N1 (stereo unspecified)	5	0	0	6	19042*	4
C[C@H]1CN(c2ccccc2)C(=O)[C@@H]1CC(=O)Nc1ccccc1	1	·	3	0	3818	5
CCc1nc2ccc(C(=O)Nc3cccc(OC)c3)cn2c1N(C)CCCc1ccccc1	-4	·	-1	0	2818	·
CCn1ncc(/C=N\NC(=O)c2ccc3c(c2)c(C)c(C)n3Cc2ccccc2)c1C	6	0	-1	0	3088	-5
CCOC(=O)[C@]12CCC=C1N(Cc1ccc(Cl)cc1Cl)C(=O)[C@H](CC(=O)NCCCN1CCCC1=O)C2	1	·	-2	0	4171	·
Cc1ccc(NC(=O)CCC(=O)c2cccs2)c(Br)c1	2	3	-5	-2	6096	-7
COc1ccc(C(=O)NCc2nnc(SCC(=O)NCCc3ccccc3)o2)cc1	0	-1	-2	0	5983	-12
CCOc1ccc(NC(c2ccccc2)P(=O)(OC)OC)cc1 (stereo unspecified)	?	-1	-10	2	4031	-8
O=S(=O)(Cc1ccccc1)Nc1ccccc1	-13	0	9	0	3618	7
COc1ccc(N2CCN(C(=O)c3ccc(C)cc3)CC2)c([N+](=O)[O-])c1	-11	33*	-2	-1	2401	-2
O=C(Nc1ccccc1NC(=O)NC1CCCCC1)NC1CCCCC1	-3	1	-2	?	16874*	1
Cc1cc2nc3c(=O)[nH]c(=S)[nH]c3nc2cc1NC(=O)C(F)(F)F	-17	3	-2	-5	4037	+
C[C@@H]1CCCCO[C@H](CN(C)S(=O)(=O)c2cccs2)[C@@H](C)CN([C@H](C)CO)C(=O)c2cc(NC(=O)C3CCCCC3)ccc2O1	0	·	-3	0	3401	4
CCC1Oc2ccc(C)cc2N(Cc2cccc(C)c2)C1=O (stereo unspecified)	-7	1	-2	?	17288*	-11
O=C1N(CN2CCC3(CC2)OCCO3)c2ccccc2C12OCCCO2	2	0	-1	3	22108*	0
Oc1cc(Cl)ccc1Oc1ccc(Cl)cc1Cl	-6	263*	2	0	5141	-27
CCN(CC)S(=O)(=O)c1ccc(S(=O)(=O)NCc2cccs2)cc1	0	0	-1	-2	3642	1
